Source: article PMC4336329 (PLoS ONE, 2015)
The whole screen tested about 310,000 compounds, of which about 14,000 (4.5%) showed an effect of 50% or more. The effect is printed as a negative number. Only a selection was taken, and strong results are over-represented in it overall.

These compounds were tested against human ether-à-go-go-related gene (hERG) potassium channel (human, UniProt Q12809) (assay: primary screen, population patch clamp on CHO cells stably expressing hERG; higher = less effect of the substance).
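Also: peak tail current of the secondary pulse compared with the same well before compound.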

human ether-à-go-go-related gene (hERG) potassium channel, sequence (Q12809 whole entry, looked up): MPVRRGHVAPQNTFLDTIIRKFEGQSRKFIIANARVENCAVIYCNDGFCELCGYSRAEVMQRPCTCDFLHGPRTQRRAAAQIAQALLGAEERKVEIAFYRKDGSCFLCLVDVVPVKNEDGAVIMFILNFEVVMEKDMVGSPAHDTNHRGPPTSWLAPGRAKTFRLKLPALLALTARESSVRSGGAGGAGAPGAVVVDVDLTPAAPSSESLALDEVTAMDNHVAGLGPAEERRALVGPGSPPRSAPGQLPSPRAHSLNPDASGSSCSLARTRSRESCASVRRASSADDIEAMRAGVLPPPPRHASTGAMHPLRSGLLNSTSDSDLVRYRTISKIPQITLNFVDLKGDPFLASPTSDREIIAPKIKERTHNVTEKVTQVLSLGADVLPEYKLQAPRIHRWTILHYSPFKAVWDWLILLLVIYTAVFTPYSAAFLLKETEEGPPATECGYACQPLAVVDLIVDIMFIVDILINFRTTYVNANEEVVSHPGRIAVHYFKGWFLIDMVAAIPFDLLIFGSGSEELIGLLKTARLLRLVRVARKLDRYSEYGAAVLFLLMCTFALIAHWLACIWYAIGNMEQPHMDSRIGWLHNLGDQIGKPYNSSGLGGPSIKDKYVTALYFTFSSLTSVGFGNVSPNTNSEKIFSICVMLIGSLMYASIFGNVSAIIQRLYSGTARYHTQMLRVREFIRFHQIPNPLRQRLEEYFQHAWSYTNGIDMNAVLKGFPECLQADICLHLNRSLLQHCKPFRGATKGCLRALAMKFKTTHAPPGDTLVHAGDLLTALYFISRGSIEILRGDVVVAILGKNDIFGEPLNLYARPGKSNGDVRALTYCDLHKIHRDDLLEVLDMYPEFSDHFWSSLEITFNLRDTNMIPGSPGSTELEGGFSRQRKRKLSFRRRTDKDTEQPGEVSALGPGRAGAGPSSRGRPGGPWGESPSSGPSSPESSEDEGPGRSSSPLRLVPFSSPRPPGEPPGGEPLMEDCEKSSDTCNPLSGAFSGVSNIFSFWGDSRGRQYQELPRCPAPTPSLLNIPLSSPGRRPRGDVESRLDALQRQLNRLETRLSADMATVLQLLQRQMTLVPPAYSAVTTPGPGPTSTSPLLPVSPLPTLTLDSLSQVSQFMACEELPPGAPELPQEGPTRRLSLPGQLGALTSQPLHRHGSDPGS

In order of rising “hERG current change (%, negative = inhibition) at 10uM” value:
1. Cc1ccc(C(=O)N/C(=C\c2ccc(F)cc2)C(=O)NCc2ccncc2)cc1  -75.9%
2. C(=C\c1ccccc1)/CSc1nnc(-c2cnccn2)n1Cc1ccco1  -73.4%
3. Cc1ccc(C(=O)N/C(=C/c2ccc(F)cc2)C(=O)NCc2ccncc2)cc1  -72.8%
4. O=C(NCc1ccncc1)/C(=C\c1ccc(F)cc1)NC(=O)c1ccccc1  -70.9%
5. O=C(CSc1nnc(-c2cccnc2)n1Cc1ccco1)c1ccc(Br)cc1  -63.8%
6. O=C(CSc1nnc(-c2cccnc2)n1Cc1ccco1)c1ccc(Cl)cc1  -63.6%
7. Cc1ccc(CNC(=O)Cn2cnc(S(=O)(=O)N3CCC(C)CC3)c2)o1  -62.1%
8. Cc1cccc(N2CCN(C(=O)CN(C)S(=O)(=O)c3ccc4c(c3)CCC(=O)N4)CC2)c1C  -60.5%
9. Nc1ncc(Br)cc1S(=O)(=O)NCCC(=O)N1CCN(c2ccccn2)CC1  -55.4%
10. CN(CC(=O)N1CCN(c2ccccn2)CC1)S(=O)(=O)c1ccc(Br)cc1  -54.8%
11. CC1CCN(S(=O)(=O)c2cn(CC(=O)N3CCN(c4cccc(C(F)(F)F)c4)CC3)cn2)CC1  -54%
12. CN(CC(=O)N1CCN(c2ccc(F)cc2)CC1)S(=O)(=O)c1ccc(F)cc1  -53.2%
13. Cc1ccc(S(=O)(=O)CC(=O)N2CCN(c3ccc(F)cc3)CC2)cc1  -51.5%
14. C(=C\c1ccccc1)/CSc1nnc(-c2ccccn2)n1Cc1ccco1  -50.9%
15. Cc1ccc(S(=O)(=O)CC(=O)N2CCN(c3cccc(C(F)(F)F)c3)CC2)cc1  -50.4%
16. CN(CC(=O)N1CCN(c2ccccn2)CC1)S(=O)(=O)c1ccc(Cl)cc1  -46.2%
17. O=C(CSc1nnc(-c2ccncc2)n1Cc1ccco1)c1ccc(Cl)cc1  -46%
18. O=C(CSc1nnc(-c2cccnc2)n1Cc1ccco1)c1ccc(Cl)c(Cl)c1  -45.2%
19. CCN(CC(=O)NCc1cccs1)C(=O)COc1ccc(C(C)=O)cc1  -45.1%
20. Cc1cccc(N2CCN(C(=O)CCNS(=O)(=O)c3ccc4c(c3)CCC(=O)N4)CC2)c1C  -44.6%
21. COc1ccc(S(=O)(=O)N(C)CC(=O)N2CCN(c3ccc(F)cc3)CC2)cc1OC  -44%
22. O=C(CCS(=O)(=O)c1ccccc1)N1CCN(c2cccc(C(F)(F)F)c2)CC1  -43.1%
23. COc1ccc(C(=O)CSc2nnc(-c3cccnc3)n2Cc2ccco2)cc1  -42.9%
24. O=C(CSc1nnc(-c2ccccn2)n1Cc1ccco1)c1ccccc1  -42.5%
25. O=C(CS(=O)(=O)c1ccc(F)cc1)N1CCN(c2ccccc2)CC1  -42.4%
26. Cc1ccc(C)c(N2CCN(C(=O)CN(C)S(=O)(=O)c3ccc4c(c3)CCC(=O)N4)CC2)c1  -41.5%
27. O=C(Nc1ccc(NC(=O)c2cccs2)c(Cl)c1)c1ccco1  -39.4%
28. O=C(NCCSc1ncc(-c2ccc(F)cc2)[nH]1)c1ccco1  -37.1%
29. O=C(CSc1nnc(-c2ccccc2)c2ccccc12)NCCN1C(=O)CSC1=O  -27.6%
30. Nc1ncc(Br)cc1S(=O)(=O)NCCC(=O)N1CCN(c2ncccn2)CC1  -25.6%
31. O=S1(=O)CCC(N=Nc2c(O)n(Cc3ccccc3)c3ccccc23)C1 (centres unmarked)  -25.1%
32. O=C(Nc1ncccc1O)c1cccc(S(=O)(=O)NCc2ccccc2)c1  -20.3%
33. Cc1ccc(S(=O)(=O)CC(=O)N2CCN(c3ccccc3F)CC2)cc1  -16.8%
34. O=C(CSc1nnc(-c2cnccn2)n1Cc1ccco1)c1ccccc1  -16.3%
35. CCn1c(SC/C=C/c2ccccc2)nnc1-c1cnccn1  -14.7%
36. O=C(NCc1ccco1)/C(=C/c1ccc(F)cc1)NC(=O)c1ccccc1  -14.1%
37. CC1(C)C[C@H](O)[C@]2(CO)CC[C@]3(C)C(=CCC4[C@@]5(C)CC[C@H](O)C(C)(C)C5CC[C@]43C)[C@@H]2C1 (some centres unmarked)  -13.9%
38. CN(CC(=O)N1CCN(c2ccccn2)CC1)S(=O)(=O)c1ccccc1  -12.8%
39. CN(C)c1ccc(/C=C(\NC(=O)c2ccccc2)C(=O)NCc2ccncc2)cc1  -12.8%
40. CSc1ccc(/C=C(\NC(=O)c2ccc(C)cc2)C(=O)NN)cc1  -10.9%
41. O=C(CSc1nnc(-c2cccnc2)n1Cc1ccco1)c1ccccc1  -10.3%
42. CC(CN1CCCC1)OC(=O)c1ccc(F)cc1.Cl (centres unmarked)  -10.1%
43. Cc1ccc(NC(=O)/C(=C/c2ccncc2)NC(=O)c2ccccc2)cc1  -9.82%
44. Cc1ccc(CC(=O)N2CCN(c3cccc(C(F)(F)F)c3)CC2)cc1  -9.64%
45. Nc1ncc(Br)cc1S(=O)(=O)NCCC(=O)N1CCN(c2ccccc2)CC1  -8.45%
46. CC(=NCC1CCCO1)c1c(O)n(-c2ccc(C)cc2)c(=O)[nH]c1=O (centres unmarked)  -8.18%
47. CCCCNC(=O)CCC(=O)N1CCN(C(c2ccccc2)c2ccccc2)CC1.Cl  -7.34%
48. CCOC(=O)C1SC2(C(F)(F)C(F)F)CC1(O)c1c(c(OC)c3occc3c1OC)O2 (centres unmarked)  -3.47%
49. CCOc1ccc(NC(=O)c2ccccc2NC(=O)CN2CCN(C(C)=O)CC2)cc1  -3.2%
50. Cc1ccc(CNC(=O)Cn2cnc(S(=O)(=O)N3CCCCC3)c2)o1  -2.35%
51. CCOC(=O)c1ccccc1NC(=O)c1cn(-c2ccc(C)c(C)c2)c(=O)c2ccccc12  -2.12%
52. O=C1CC(NNc2nc3ccccc3s2)C(=O)N1c1ccccc1 (centres unmarked)  -1.89%
53. COC(=O)CNC(=O)c1ccc(C)s1  -0.614%
54. Cc1ccnc(NC(=O)CCC(=O)N(CC(=O)NC(C)(C)C)C2CCCC2)c1  1%
55. NC(=S)Nc1cccc2cnccc12  1.4%
56. Cc1cc(C)c(OCC(=O)Nc2cccc(NC(=O)c3ccco3)c2)c(Br)c1  1.79%
57. COc1cc(C)ccc1OCCOc1c(C)cccc1Cl  2.01%
58. NC(=O)CSc1nnc(-c2ccccn2)n1Cc1ccco1  4.36%
59. Cn1c(C(O)c2ccc3c(c2)OCO3)nc2ccccc21 (centres unmarked)  5.63%
60. Cl.O=C(/C=C/c1ccccc1)Nc1ccc(N2CCCCC2)cc1  5.7%
61. CSc1ccc(/C=C(/NC(=O)c2ccc(C)cc2)C(=O)Nc2cccc(F)c2)cc1  6.66%
62. COc1ccc(C2CC(c3ccc(C)o3)=NN2C(C)=O)cc1 (centres unmarked)  7.14%
63. Cn1cnc(S(=O)(=O)N2CCN(c3cccc(C(F)(F)F)c3)CC2)c1  7.43%
64. CC(=O)c1ccc(N2CCN(C(=O)Cn3cnc(S(=O)(=O)N4CCCCC4)c3)CC2)cc1  7.48%
65. O=C(CCc1ccccc1)Nc1ccc(NC(=O)C2CCCCC2)nc1  7.57%
66. Cc1cc(-c2n[nH]c(=S)n2/N=C/c2ccco2)n[nH]1  7.99%
67. O=C(CSc1ccccn1)Nc1ccc2c(c1)OCCO2  8.07%
68. O=C(Cn1cnc(S(=O)(=O)N2CCCCC2)c1)NCc1ccco1  8.34%
69. O=C(Nc1cccnc1)c1cc2cc(Br)ccc2o1  8.93%
70. COc1cc(NC(=O)c2cc3ccccc3cc2OC)ccc1NC(=O)c1cccs1  9.15%
71. O=C(COC(=O)Cc1cccc2ccccc12)Nc1ccccc1-c1ccccc1  9.26%
72. COc1ccc(-c2cc(-c3ccccc3)no2)cc1  9.77%
73. Cc1ccc(S(=O)(=O)N2c3ccccc3NC(=O)CC2C)cc1 (centres unmarked)  10.5%
74. O=c1[nH]n2cc(-n3cc([N+](=O)[O-])cn3)cnc2c1Br  10.6%
75. O=C(O)c1cccc(-n2cccc2/C=N/O)c1  11.4%
76. CC1CCCC(NC(=S)Nc2cccc(S(=O)(=O)N(C)C)c2)C1C (centres unmarked)  13.7%
77. O=C(NCc1ccc(F)cc1)c1ccncc1  13.7%
78. CCc1c(C(=O)NNC(=S)NC2CCCCC2)csc1C  16.3%
79. CCOc1ccc(NC(=O)NCc2ccco2)cc1  16.4%
80. CN1CCN(C(=O)CN(C)S(=O)(=O)c2ccc(F)cc2)CC1  16.8%
81. CCOC(=O)/C=C1\SCC(=O)N1CC(=O)Nc1ccccc1OC(F)F  18.8%
82. C=CCn1c(-c2ccc(Cl)cc2)c[nH]c1=S  19.4%
83. O=c1cc(C(F)(F)F)c2sc(N3CCCCC3)nc2[nH]1  20.1%
84. Cc1cnc(NC(=O)CC2CCCC2)s1  21.5%
85. O=C(CSc1nnc2ccccn12)NCc1ccco1  22.3%
86. CC(C)N(C(=O)CSc1nnc(CSc2ncccn2)n1C)C(C)C  32.8%
